Data reported in PubChem BioAssay (EPA / NIEHS).
Inconclusive results are not listed. Activity calls are given as the source filed them. How the source made its calls: active means hit-call score of the fitted dose curve at least 0.9, where 1 is the maximum; inconclusive means response in the unintended direction; inactive means score below 0.9.

What follows are compounds tested on Cytochrome P450 2C9 (Homo sapiens) (UniProt P11712) (assay: CLD_CYP2C9_24hr: CellzDirect (CLD) Gene Expression Assay for xenobiotic metabolism (CYP2C9) at 24 hours (AID 2283688)).
Experimental: CLD_24hr is a cell-based, multiplexed-readout assay that uses hepatocyte, a human liver primary cell, with measurements taken at 24 hours after chemical dosing in a 96-well plate.CLD_CYP2C9_24hr is one of 16 assay component(s) measured or calculated from the CLD_24hr assay. It is designed to make measurements of mRNA induction, a form of inducible reporter, as detected with chemiluminescence signals by Quantitative Nuclease Protection Assay (qNPA) technology.Data from the assay component CLD_CYP2C9_24hr was analyzed at the endpoint, CLD_CYP2C9_24hr, in the positive analysis fitting direction relative to DMSO as the negative control and baseline of activity. Using a type of inducible reporter, gain-of-signal activity can be used to understand changes in the reporter gene as they relate to the gene CYP2C9. Furthermore, this assay endpoint can be referred to as a primary readout. To generalize the intended target to other relatable targets, this assay endpoint is annotated to the cyp intended target family, where subfamily is xenobiotic metabolism.
Human hepatocyte cultures were treated daily for two consecutive days with fresh dosing solutions containing appropriate concentrations of the 320 ToxCast chemicals (chemical identities were blinded to CellzDirect and other ToxCast collaborators), vehicle control (0.2% DMSO), and positive control inducers as summarized in Table 1. Due to the large number of treatment groups and chemicals examined, the ToxCast chemicals were divided into two groups (spanning two independent cultures of hepatocytes from separate donor preparations (Hu778: ToxCast plates 1 and 2; Hu776: ToxCast plates 3 and 4). Each preparation of human hepatocyte cultures was treated with respective vehicle control, medium only control, set of six positive controls/reference chemicals for the five hepatic receptor pathways, and a subset of eight of the ToxCast chemicals (indoxacarb, pyrithiobac-sodium, norflurazon, cyhalofop-butyl, methomyl, thiram, acetochlor, and propiconazole). These replicate data, coupled with internal replicates designed within the blinded ToxCast chemical library, provided additional data to evaluate interindividual differences between hepatocyte preparations and their potential impact on chemical profiles.Cell morphology and integrity were evaluated using phase-contrast microscopy as an indicator of hepatocyte cell health (Tyson & Green, 1987). Cultures for each treatment group (i.e., media, vehicle [0.2% DMSO], positive control inducers [multiple concentrations], and the ToxCast chemicals [multiple concentrations]) were observed and cell morphology was assessed relative to vehicle control cultures at each harvest time point (0, 6, 24, or 48 h). […] Images were evaluated at the conclusion of the study to assess changes in cell integrity and account for the effects of chemical exposure on uncharacteristic changes in concentration-dependent gene expression profiles. The results from these determinations of apparent cytotoxicity were annotated (yes/no) alongside the corresponding qNPA data for reference.At the conclusion of each treatment period, hepatocyte cultures (96-well) were washed with 1 volume of HBSS, lysed by addition of 25 ul ArrayPlate lysis buffer (HTG, Tucson, AZ), and 70 ul/well of Denaturation Oil, denatured by incubation at 95C for 10 min, and frozen at approximately -70C until analysis by nuclease protection assay (qNPA) (Roberts et al., 2007). For qNPA analysis, cell lysates were thawed at 50C for approximately 30 min, qNPA probes were added, and samples were incubated at 95C for 10 min to begin the detection process by denaturing the target RNA, dissociating the duplexes and secondary structure hybridization. At the conclusion of the hybridization period, S1 nuclease reagent was added to each sample to digest all nonprotected nucleotides at 50C for 60-90 min. […]
For `O=C(NC(=O)c1c(F)cccc1F)Nc1ccc(OC(F)(F)C(F)OC(F)(F)F)c(Cl)c1` (stereo not given), the outcome was “inactive”. `CCOc1nc(NC)nc(NC(=O)NS(=O)(=O)c2ccccc2C(=O)OC)n1` was tested, and the outcome was “inactive”. `CCOC1Oc2ccc(OS(C)(=O)=O)cc2C1(C)C` (stereo not given) was tested, and the outcome was “inactive”. With `CN1CSC(=S)N(C)C1` the outcome was “inactive”. For `C[C@H]1[C@H](c2ccc(Cl)cc2)SC(=O)N1C(=O)NC1CCCCC1`, the outcome was “inactive”. With `COc1nn(CSP(=S)(OC)OC)c(=O)s1` the outcome was “inactive”. For `Oc1ccc(Cl)cc1Cc1ccccc1`, the outcome was “inactive”. For `CCOCN(C(=O)CCl)c1c(C)cccc1CC`, the outcome was “inactive”. `CC(C)(C)C(O)C(Oc1ccc(Cl)cc1)n1cncn1` (stereo not given) was tested, and the outcome was “inactive”. For `ClC1C(Cl)C(Cl)C(Cl)C(Cl)C1Cl` (stereo not given), the outcome was “inactive”. In the case of `CC(C)OC(=O)Nc1cccc(Cl)c1`, the outcome is reported as “inactive”. `COP(=S)(OC)Oc1ccc([N+](=O)[O-])cc1` was tested, and the outcome was “inactive”. With `O=[N+]([O-])c1c(Cl)c(Cl)c(Cl)c(Cl)c1Cl` the outcome was “inactive”. In the case of `O=C(O)CCCOc1ccc(Cl)cc1Cl`, the outcome is reported as “inactive”. `CCC(C)(C)C(=O)OC1=C(c2ccc(Cl)cc2Cl)C(=O)OC12CCCCC2` was tested, and the outcome was “inactive”. `COc1cc(OC)nc(NC(=O)NS(=O)(=O)c2cc(NC=O)ccc2C(=O)N(C)C)n1` was tested, and the outcome was “inactive”. `CCCN(CCC)c1c([N+](=O)[O-])cc(C(F)(F)F)cc1[N+](=O)[O-]` was tested, and the outcome was “inactive”. `O=S1OCC2C(CO1)C1(Cl)C(Cl)=C(Cl)C2(Cl)C1(Cl)Cl` (stereo not given) was tested, and the outcome was “inactive”. In the case of `O=S(=O)(O)C(F)(F)C(F)(F)C(F)(F)C(F)(F)C(F)(F)C(F)(F)C(F)(F)C(F)(F)F`, the outcome is reported as “inactive”. `CCC(C)(NC(=O)c1cc(Cl)c(C)c(Cl)c1)C(=O)CCl` (stereo not given) was tested, and the outcome was “inactive”. For `OCCOc1ccccc1`, the outcome was “inactive”. `COC(=O)c1ccccc1CS(=O)(=O)NC(=O)Nc1nc(OC)cc(OC)n1` was tested, and the outcome was “inactive”. For `COC(=O)c1ccccc1S(=O)(=O)NC(=O)N(C)c1nc(C)nc(OC)n1`, the outcome was “inactive”. For `CC1(C)C(C=C(Cl)Cl)C1C(=O)OC(C#N)c1ccc(F)c(Oc2ccccc2)c1` (stereo not given), the outcome was “inactive”. In the case of `Clc1ccccc1-c1nnc(-c2ccccc2Cl)nn1`, the outcome is reported as “inactive”. With `Cc1[nH]c(=O)n(C(C)(C)C)c(=O)c1Cl` the outcome was “inactive”. For `CNC(=O)Oc1cccc(N=CN(C)C)c1`, the outcome was “inactive”. For `CNC(=O)/C=C(\C)OP(=O)(OC)OC`, the outcome was “inactive”. `C#CCN1C(=O)COc2cc(F)c(N3C(=O)C4=C(CCCC4)C3=O)cc21` was tested, and the outcome was “inactive”. With `CC(C)(C)C(O)/C(=C\c1ccc(Cl)cc1Cl)n1cncn1` (stereo not given) the outcome was “inactive”.
